Broadly, the inhibition is the share of the control response that was lost under treatment.

In all, about 100,000 compounds went through this assay and about 770 (0.77%) were called active. The sample holds actives, similar compounds and a random draw of the others, so the mix is not that of the screen. A number with no mark means an inactive call. Cut-off read from the data, not from the text of the source: active = inhibition above about 50%; inactive = the rest.

The target of this test is Gag-Pol polyprotein (Human immunodeficiency virus type 1 group M subtype B (isolate HXB2)) (UniProt P04585). The experiment in a line: RNase H inhibition, HIV 1 Gag Pol polyprotein, FRET biochemical assay, screening (AID 372). Conditions: HIV-1 RT RNase H, FRET RNA/DNA substrate fluorescence; at 10 µM; stronger effect = higher value.
For the molecule `O=C(NC(=S)Nc1cccc(-c2nc3cc(Cl)cc(Cl)c3o2)c1)c1ccc(Cl)cc1`, the inhibition was 11%.

Consider `O=C1NC(=O)N(c2ccccc2F)C(=O)/C1=C/c1ccc(OCc2cccc(C(=O)O)c2)cc1`, for which the inhibition is 4%.

`O=C(Nc1ccc(I)cc1Cl)c1ccccc1Cl`: the inhibition was 37%.

On to `CCOC(=O)COc1c(Cl)cc(/C=C2\C(=O)NC(=O)N(c3ccc(F)cc3)C2=O)cc1Cl`, for which the inhibition is 2%.

As for `Cc1ccccc1-c1nc2cc(NC(=O)c3ccc(C)c([N+](=O)[O-])c3)ccc2o1`, the inhibition is 41%.

`O=C(Nc1ccc(I)cn1)C12CC3CC(CC(C3)C1)C2`: the inhibition was 7%.

Regarding `O=S(NC1CCCCC1)C12CC3CC(CC(C3)C1)C2` (stereo unspecified), the inhibition was 2%.

As for `COC(=O)c1ccccc1NS(=O)(=O)c1ccc(NC(C)=O)cc1`, the inhibition is 4%.

Turning to `CSCCOC(=O)C1=C(C)NC(=O)NC1c1ccc([N+](=O)[O-])cc1` (stereo unspecified), the inhibition is 22%.

Turning to `CCN(CC)S(=O)(=O)c1ccc(Cl)c(C(=O)Nc2ccc(OC)cc2)c1`, the inhibition was 0%.

As to `CCN(CC)C(=O)CSc1nc(-c2ccccc2)c(-c2ccccc2)o1`, the inhibition was 15%.

Regarding `N#C/C(=C\c1ccccc1[N+](=O)[O-])C(N)=O`, the inhibition was 0%.

For the molecule `COc1ccccc1N=Cc1c(O)n(-c2ccccc2F)c(=O)[nH]c1=O`, the inhibition was 8%.

As to `CC(=O)Nc1ccc(C(=O)Nc2ccc(Cl)cc2Cl)cc1`, the inhibition is 0%.

In the case of `CCOC(=O)C1CCCN(C(=O)N2CCOCC2)C1` (stereo unspecified), the inhibition was 12%.

As for `COC(=O)C1=C(C)NC(C)=C(C(=O)OC)C1c1cn(-c2ccccc2)nc1-c1ccco1`, the inhibition was 4%.

For `O=C1/C(=C/c2cccc(O)c2)SC(=S)N1c1cccc(Cl)c1`, the inhibition was 19%.

As to `Oc1ccc(Nc2nc3ccccc3nc2Nc2ccc(O)cc2)cc1`, the inhibition is 12%.

Regarding `O=C(/C=C\c1ccccc1)Nc1ccc2oc(-c3ccccc3)nc2c1`, the inhibition was 16%.

On to `COc1ccc2oc(=O)c(-c3csc(Nc4ccc(Cl)cc4)n3)cc2c1`, for which the inhibition is 57% (active).

Consider `COc1cccc(C2/C(=C(\O)c3ccc(Cl)cc3)C(=O)C(=O)N2CCCCCC(=O)O)c1` (stereo unspecified), for which the inhibition is 16%.

For `O=C(Cc1ccc(Cl)cc1)Nc1ccc2oc(-c3ccc(F)cc3)nc2c1`, the inhibition was 54% (active).

Turning to `CC(C)c1ccccc1OCCCN1CCCCC1`, the inhibition was 56% (active).

As for `O=C(COc1ccc2ccccc2c1)N/N=C/c1ccccc1Br`, the inhibition was 13%.

On to `CCOc1ccc(N(CC(=O)N2CCC(C)CC2)S(=O)(=O)c2ccccc2)cc1`, for which the inhibition is 8%.

For `CCOC(=O)C1=C(C)N=c2s/c(=C\c3ccc(Br)o3)c(=O)n2C1c1ccc(OC)cc1OC` (stereo unspecified), the inhibition was 23%.

With `CC(C)(C)C1CCC(C(=O)N/N=C/c2ccc(Cl)s2)CC1` (stereo unspecified), the inhibition was 5%.

Turning to `OC1CC(c2ccccc2)NC2(CCCCC2)C1` (stereo unspecified), the inhibition was 2%.

Take `Cc1ccc(/C=C2/SC(=S)N(CCCC(=O)Nc3cc(Cl)ccc3O)C2=O)cc1`: the inhibition is 16%.

Consider `O=C(NCCSc1ccccn1)c1ccc([N+](=O)[O-])cc1`, for which the inhibition is 0%.

On to `O=c1c(C=NCC2CCCO2)c(C(F)(F)F)[nH]n1-c1nc2ccccc2s1` (stereo unspecified), for which the inhibition was 0%.

For `Cc1ccccc1N1C(=O)NC(=O)/C(=C\c2cccn2-c2ccc(Cl)cc2)C1=O`, the inhibition is 42%.

For `O=C(COc1ccccc1Br)N/N=C/c1ccccc1`, the inhibition was 3%.

As to `O=C(O)CCCCCN1C(=O)/C(=C/c2ccc(O)c(O)c2)SC1=S`, the inhibition was 53% (active).

As to `Cc1cccc2c1[nH]c1nc(N/N=C\c3ccc(O)c(O)c3)nnc12`, the inhibition is 54% (active).

Regarding `CC1=NN(c2ccc(C)cc2)C(=O)/C1=C\c1ccc2c(c1)OCO2`, the inhibition is 2%.

With `Cc1ccc(S(=O)(=O)c2ccc(C)c(S(N)(=O)=O)c2)cc1S(N)(=O)=O`, the inhibition was 0%.

As to `O=C1NC(=O)N(c2ccc(Cl)cc2)C(=O)/C1=C/c1cccn1-c1ccccc1`, the inhibition was 12%.

For `COc1ccc(OC)c(N(CC(=O)N(Cc2ccccc2)Cc2ccccc2)S(=O)(=O)c2ccccc2)c1`, the inhibition is 21%.

On to `CCOc1ccccc1NC(=O)CN(c1ccc(C)c(Cl)c1)S(C)(=O)=O`, for which the inhibition was 8%.

For the molecule `CC1=C(C(=O)Nc2ccc(Br)cc2)C(c2ccc(Br)cc2)NC(=S)N1` (stereo unspecified), the inhibition is 11%.

`COc1ccc(C(=O)N2CCc3ccccc3C2)cc1`: the inhibition was 15%.

Turning to `CN1C(=O)S/C(=C/c2ccc(OCc3ccccc3C#N)c(Br)c2)C1=O`, the inhibition is 39%.

Take `CCCN(CCC)CCCNC(=O)/C=N\O`: the inhibition is 6%.

Take `CCOc1cc(C(=S)N2CCCCC2)cc(Br)c1O`: the inhibition was 56% (active).

On to `CCCOc1ccccc1C1C(C(=O)OCC2CCCO2)=C(C)NC2=C1C(=O)CCC2` (stereo unspecified), for which the inhibition was 6%.

On to `O=C(N=NC(=O)c1ccccc1O)c1ccc(-n2c(O)c3ccccc3c2O)cc1`, for which the inhibition was 8%.

In the case of `O=C(COc1ccc(Cl)cc1)Nc1ccc2oc(-c3ccccc3)nc2c1`, the inhibition was 16%.

As to `Cc1cc(/C=C(\C#N)C(=O)Nc2ccccc2)c(C)n1-c1sc2c(c1C#N)CCCC2`, the inhibition is 15%.

Take `O=C1CC(c2ccccc2)CC(O)=C1C=NCCN1CCNCC1` (stereo unspecified): the inhibition is 0%.

Consider `CC1CCN(C2(O)C(=O)Nc3ccc(Br)cc32)CC1` (stereo unspecified), for which the inhibition was 14%.

On to `CSCCNS(=O)(=O)c1ccc(C)c([N+](=O)[O-])c1`, for which the inhibition is 0%.

Regarding `COc1ccc(C(=O)NC(NC(=S)Nc2sc3c(c2C(N)=O)CCCC3)C(Cl)(Cl)Cl)cc1` (stereo unspecified), the inhibition was 11%.

Turning to `COc1ccccc1NC(=O)CCN1C(=O)/C(=C/c2ccc(C)cc2)SC1=S`, the inhibition is 11%.

In the case of `C=CCc1cccc2cc(C(=O)Nc3ccccc3)c(=O)oc12`, the inhibition is 12%.

For the molecule `O=C1N=c2ccc(Br)cc2=C1c1sc(=S)n(-c2ccc(Cl)cc2)c1O`, the inhibition is 51% (active).

For the molecule `COc1cccc(N2C(=O)/C(=C/c3ccc(O)c(OC)c3)SC2=S)c1`, the inhibition is 22%.

With `O=[N+]([O-])c1ccc(NCCCNS(=O)(=O)c2ccc(Cl)cc2)cc1`, the inhibition is 8%.

Regarding `CC(=O)c1ccc(C)cc1OC(=O)c1ccc(Cl)cc1`, the inhibition is 21%.

`COc1ccc(NC(=O)/C(C#N)=C/c2cccc(O)c2)cc1`: the inhibition is 12%.

In the case of `COc1ccc([N+](=O)[O-])cc1-c1ccc(/C=C(\C#N)c2nc3ccc(C)cc3[nH]2)o1`, the inhibition was 34%.

On to `Cc1ccc(OCCCNC(C)(C)C)c(C(C)(C)C)c1`, for which the inhibition was 62% (active).

In the case of `COc1ccc(OCCOCCOc2c(OC)cccc2OC)cc1`, the inhibition was 11%.

For the molecule `Cc1nnc(C)n1/N=C/c1ccc(O)c(O)c1`, the inhibition is 44%.

Take `COc1ccccc1S(=O)(=O)CC(SC#N)c1ccccc1` (stereo unspecified): the inhibition was 4%.

`O=C(N/N=C/c1ccc(-c2ccc(Cl)cc2Cl)o1)c1ccccc1`: the inhibition was 15%.

`Cc1ccc(N[C@H]2OC[C@H](O)[C@H](O)[C@H]2O)cc1[N+](=O)[O-]`: the inhibition was 6%.

As for `Cc1ccc(OCC2CNC(=O)O2)cc1` (stereo unspecified), the inhibition is 10%.

In the case of `Fc1ccccc1OCCn1ccnc1`, the inhibition is 7%.

As for `C=CCOc1ccccc1/C=N/NC(=O)c1cccc(I)c1`, the inhibition was 10%.

As to `COC(=O)c1sccc1NS(=O)(=O)c1cc(Cl)ccc1Cl`, the inhibition is 35%.

With `O=C(O)CCCCCCCCCCN1C(=O)/C(=C/c2ccc(Br)cc2)SC1=S`, the inhibition was 25%.

In the case of `CC(C)COc1ccc(/C=C2\SC(=S)NC2=O)cc1`, the inhibition is 22%.

As to `CCOc1cc(/C=C/C(=O)O)c(Br)cc1OC`, the inhibition is 8%.

As for `COc1ccc(OCCOc2cccc(/C=C3\SC(=S)NC3=O)c2)cc1`, the inhibition was 18%.

Consider `NC(=O)N/N=C/c1ccccc1OS(=O)(=O)c1ccc([N+](=O)[O-])cc1`, for which the inhibition was 11%.

Take `O=C(/C=C\c1ccccc1)Nc1cccc(-c2nc3ccccc3[nH]2)c1`: the inhibition was 21%.

As for `N#C/C(=C/c1ccc(Cl)cc1)C(=O)Nc1cccc(Br)c1`, the inhibition is 15%.

Take `COc1ccc(S(=O)(=O)N(CC(=O)Nc2ccc(C(N)=O)cc2)c2ccc(C)cc2)cc1OC`: the inhibition is 4%.

With `COc1ccc(-c2csc(/C(C#N)=C/Nc3ccc(S(=O)(=O)Nc4nccs4)cc3)n2)cc1`, the inhibition was 6%.

`COc1ccccc1N1C(=O)/C(=C/C(C)=C/c2ccccc2)SC1=S`: the inhibition was 13%.

Take `Cc1ccc2nc(-c3ccc(NC(=S)NC(=O)c4ccccc4)cc3)oc2c1`: the inhibition was 58% (active).

In the case of `Cc1c(Cl)c(=O)oc2cc(OCc3ccc(Cl)cc3)ccc12`, the inhibition is 3%.

With `Cc1ccc(C(=O)N/N=C/C=C/c2ccc([N+](=O)[O-])cc2)cn1`, the inhibition is 1%.

On to `CCOc1cc(C=C2C(=O)NC(=O)NC2=O)ccc1OC(=O)c1cccc2ccccc12`, for which the inhibition was 56% (active).

For `Cc1ccc(C)c(OCCOc2cccc(/C=C3\SC(=S)NC3=O)c2)c1`, the inhibition is 54% (active).

In the case of `CC(=O)N1c2ccccc2NC2=C(C(=O)CC(c3ccccc3)C2)C1c1cccnc1` (stereo unspecified), the inhibition is 7%.

On to `COc1ccc(Cc2ccc(OC)cc2)cc1`, for which the inhibition was 5%.

As for `CCOc1ccc(/C=N/n2c(-c3ccc(OC)cc3)n[nH]c2=S)cc1OC`, the inhibition was 12%.

Take `CCOc1ccc(NC(=S)NC(=O)c2ccccc2)c([N+](=O)[O-])c1`: the inhibition is 11%.

In the case of `COc1ccc(C(=O)/C=C/c2ccc(-c3cc(Cl)ccc3Cl)o2)cc1`, the inhibition was 15%.

For the molecule `COc1cc(/C=c2/sc3nc4c(C)c(C)ccc4n3c2=O)cc(OC)c1OC(C)=O`, the inhibition was 8%.

As to `CCOC(=O)c1c(C)oc2ccc(N(C(=O)c3ccncc3)S(=O)(=O)c3ccc(C)cc3)cc12`, the inhibition was 62% (active).

With `CCOC(=O)CCCN1C(=O)S/C(=C\c2ccc(OC)cc2)C1=O`, the inhibition is 0%.

As for `Cc1cccc(-n2c(CCN3C(=O)c4ccccc4C3=O)nc3ccccc3c2=O)n1`, the inhibition was 14%.

On to `COc1cc(/C=C2\C(=O)NC(=O)N(C(C)(C)C)C2=O)cc(OC)c1O`, for which the inhibition was 18%.
